How the values were obtained:
[1] = molecular target: Serine/threonine-protein kinase MARK2 (Homo sapiens) (UniProt Q7KZI7); conditions: at 1 µM
[2] = molecular target: PAS domain-containing serine/threonine-protein kinase (Homo sapiens) (UniProt Q96RG2); conditions: at 0.1 µM
[3] = molecular target: PAS domain-containing serine/threonine-protein kinase (Homo sapiens) (UniProt Q96RG2); conditions: at 1 µM
[4] = molecular target: Phosphorylase b kinase gamma catalytic chain, skeletal muscle/heart isoform (Homo sapiens) (UniProt Q16816); conditions: at 0.1 µM
Sequence of Phosphorylase b kinase gamma catalytic chain, skeletal muscle/heart isoform (Homo sapiens) (Q16816 whole entry, looked up, canonical isoform): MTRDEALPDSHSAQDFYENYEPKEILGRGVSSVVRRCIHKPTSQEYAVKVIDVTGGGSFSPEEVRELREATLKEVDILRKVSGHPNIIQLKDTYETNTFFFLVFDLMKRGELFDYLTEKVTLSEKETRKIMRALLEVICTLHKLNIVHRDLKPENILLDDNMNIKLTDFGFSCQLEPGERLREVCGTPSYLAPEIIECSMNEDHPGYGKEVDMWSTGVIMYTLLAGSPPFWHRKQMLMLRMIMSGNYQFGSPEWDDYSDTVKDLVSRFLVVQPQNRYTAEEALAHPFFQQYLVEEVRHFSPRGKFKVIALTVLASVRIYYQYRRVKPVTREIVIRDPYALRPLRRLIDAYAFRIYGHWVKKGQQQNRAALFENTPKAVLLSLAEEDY

[5] = molecular target: Phosphorylase b kinase gamma catalytic chain, skeletal muscle/heart isoform (Homo sapiens) (UniProt Q16816); conditions: at 1 µM
[6] = molecular target: T1, Phosphorylase b kinase gamma catalytic chain, liver/testis isoform (Homo sapiens) (UniProt P15735); conditions: at 0.1 µM
T1 sequence (whole entry): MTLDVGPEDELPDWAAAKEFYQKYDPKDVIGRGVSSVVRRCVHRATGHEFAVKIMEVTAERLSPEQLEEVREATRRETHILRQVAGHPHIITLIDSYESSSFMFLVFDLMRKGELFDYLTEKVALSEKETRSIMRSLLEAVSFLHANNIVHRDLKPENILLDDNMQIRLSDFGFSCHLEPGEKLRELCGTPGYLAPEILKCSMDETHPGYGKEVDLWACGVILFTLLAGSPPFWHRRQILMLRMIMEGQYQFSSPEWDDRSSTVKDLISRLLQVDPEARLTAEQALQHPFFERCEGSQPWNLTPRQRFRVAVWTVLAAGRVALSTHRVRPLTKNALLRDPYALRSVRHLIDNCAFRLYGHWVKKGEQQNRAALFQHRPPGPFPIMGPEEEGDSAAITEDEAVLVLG

[7] = molecular target: T1, Phosphorylase b kinase gamma catalytic chain, liver/testis isoform (Homo sapiens); conditions: at 1 µM
[8] = molecular target: Serine/threonine-protein kinase pim-1 (Homo sapiens) (UniProt P11309); conditions: at 0.1 µM
Sequence of Serine/threonine-protein kinase pim-1 (Homo sapiens) (P11309 whole entry, looked up): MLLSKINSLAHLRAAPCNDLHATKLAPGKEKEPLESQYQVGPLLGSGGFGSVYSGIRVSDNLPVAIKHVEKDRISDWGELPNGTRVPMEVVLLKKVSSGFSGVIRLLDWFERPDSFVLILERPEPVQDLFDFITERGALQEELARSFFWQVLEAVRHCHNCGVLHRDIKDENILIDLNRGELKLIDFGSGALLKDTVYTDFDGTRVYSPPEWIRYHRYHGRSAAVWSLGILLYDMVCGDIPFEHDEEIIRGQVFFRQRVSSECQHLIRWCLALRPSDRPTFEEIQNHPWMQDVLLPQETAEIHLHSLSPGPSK

[9] = molecular target: Serine/threonine-protein kinase pim-1 (Homo sapiens) (UniProt P11309); conditions: at 1 µM
[10] = molecular target: Serine/threonine-protein kinase pim-2 (Homo sapiens) (UniProt Q9P1W9); conditions: at 0.1 µM;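 also: reported value is the mean percent inhibition of PIM2, measured in the GSK PKIS kinase inhibitor set screen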
Sequence of Serine/threonine-protein kinase pim-2 (Homo sapiens) (Q9P1W9 whole entry, looked up): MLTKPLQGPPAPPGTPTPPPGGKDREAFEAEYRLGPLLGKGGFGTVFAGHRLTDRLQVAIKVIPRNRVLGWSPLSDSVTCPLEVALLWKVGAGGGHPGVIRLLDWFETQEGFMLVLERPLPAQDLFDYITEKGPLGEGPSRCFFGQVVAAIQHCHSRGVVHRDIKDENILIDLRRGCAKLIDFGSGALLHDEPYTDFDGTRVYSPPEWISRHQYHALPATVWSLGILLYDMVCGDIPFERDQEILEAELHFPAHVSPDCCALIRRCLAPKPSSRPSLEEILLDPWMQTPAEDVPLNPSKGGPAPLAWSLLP

Sequence of Serine/threonine-protein kinase MARK2 (Homo sapiens) (Q7KZI7 whole entry, the tested form may be a part): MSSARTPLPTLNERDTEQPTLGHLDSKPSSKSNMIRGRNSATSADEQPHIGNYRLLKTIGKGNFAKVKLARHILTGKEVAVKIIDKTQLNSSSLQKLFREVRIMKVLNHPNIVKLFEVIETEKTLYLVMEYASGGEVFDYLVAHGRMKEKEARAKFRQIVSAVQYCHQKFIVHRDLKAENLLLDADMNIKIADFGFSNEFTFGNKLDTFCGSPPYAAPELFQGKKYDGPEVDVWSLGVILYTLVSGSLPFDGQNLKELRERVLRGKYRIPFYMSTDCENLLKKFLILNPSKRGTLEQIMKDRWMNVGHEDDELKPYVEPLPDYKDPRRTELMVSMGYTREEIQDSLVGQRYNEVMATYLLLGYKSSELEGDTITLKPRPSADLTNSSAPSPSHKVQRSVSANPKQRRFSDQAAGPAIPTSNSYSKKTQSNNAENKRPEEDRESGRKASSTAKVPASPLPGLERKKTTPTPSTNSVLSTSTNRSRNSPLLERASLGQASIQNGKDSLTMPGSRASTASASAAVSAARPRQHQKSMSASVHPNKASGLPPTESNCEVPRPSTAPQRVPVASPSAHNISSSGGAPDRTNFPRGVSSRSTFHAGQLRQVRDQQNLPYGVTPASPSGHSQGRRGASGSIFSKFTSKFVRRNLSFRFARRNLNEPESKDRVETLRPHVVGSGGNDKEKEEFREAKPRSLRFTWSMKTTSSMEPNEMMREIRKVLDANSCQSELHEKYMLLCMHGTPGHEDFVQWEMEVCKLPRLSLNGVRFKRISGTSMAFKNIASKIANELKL
Sequence of PAS domain-containing serine/threonine-protein kinase (Homo sapiens) (Q96RG2 whole entry, the tested form may be a part, canonical isoform): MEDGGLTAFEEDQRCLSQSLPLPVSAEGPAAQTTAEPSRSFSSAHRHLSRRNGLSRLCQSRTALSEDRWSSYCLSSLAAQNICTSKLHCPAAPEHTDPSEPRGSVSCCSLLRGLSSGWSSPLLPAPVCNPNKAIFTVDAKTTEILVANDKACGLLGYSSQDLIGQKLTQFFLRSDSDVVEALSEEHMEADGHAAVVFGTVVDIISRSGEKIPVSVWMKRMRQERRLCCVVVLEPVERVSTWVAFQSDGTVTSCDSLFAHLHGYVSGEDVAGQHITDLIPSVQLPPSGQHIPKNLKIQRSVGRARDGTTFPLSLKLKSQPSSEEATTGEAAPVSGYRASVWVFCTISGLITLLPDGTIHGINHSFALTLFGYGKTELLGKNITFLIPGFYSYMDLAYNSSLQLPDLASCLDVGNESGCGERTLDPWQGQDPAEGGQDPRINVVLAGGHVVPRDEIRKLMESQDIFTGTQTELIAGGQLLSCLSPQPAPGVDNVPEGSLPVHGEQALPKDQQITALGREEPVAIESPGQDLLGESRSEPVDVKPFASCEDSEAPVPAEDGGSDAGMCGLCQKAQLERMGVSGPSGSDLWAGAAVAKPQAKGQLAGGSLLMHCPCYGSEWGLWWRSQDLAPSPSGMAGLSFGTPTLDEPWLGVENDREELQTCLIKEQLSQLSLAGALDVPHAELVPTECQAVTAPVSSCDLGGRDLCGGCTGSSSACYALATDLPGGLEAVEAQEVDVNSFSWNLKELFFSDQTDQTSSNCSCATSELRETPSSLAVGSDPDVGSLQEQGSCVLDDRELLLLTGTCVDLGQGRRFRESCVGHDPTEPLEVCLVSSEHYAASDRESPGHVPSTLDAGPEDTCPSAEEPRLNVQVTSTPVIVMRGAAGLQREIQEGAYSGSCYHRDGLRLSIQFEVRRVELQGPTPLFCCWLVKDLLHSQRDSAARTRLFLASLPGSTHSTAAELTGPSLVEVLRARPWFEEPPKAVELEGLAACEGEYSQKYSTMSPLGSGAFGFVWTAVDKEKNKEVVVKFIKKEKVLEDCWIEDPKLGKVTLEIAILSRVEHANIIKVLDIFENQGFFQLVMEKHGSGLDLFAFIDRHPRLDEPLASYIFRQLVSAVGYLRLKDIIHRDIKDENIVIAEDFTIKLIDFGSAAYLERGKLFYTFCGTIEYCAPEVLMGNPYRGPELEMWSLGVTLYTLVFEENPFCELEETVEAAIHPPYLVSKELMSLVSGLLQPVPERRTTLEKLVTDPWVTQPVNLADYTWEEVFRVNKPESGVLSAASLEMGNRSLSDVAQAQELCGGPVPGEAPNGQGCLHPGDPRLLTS

| SMILES | inhibition [1] | inhibition [2] | inhibition [3] | inhibition [4] | inhibition [5] | inhibition [6] | inhibition [7] | inhibition [8] | inhibition [9] | inhibition [10] |
| --- | --- | --- | --- | --- | --- | --- | --- | --- | --- | --- |
| COc1cc2ncnc(Nc3ccc4c(cnn4Cc4ccccc4)c3)c2cc1OC | 3.96% | 0.55% | -0.09% | 3.79% | 8.41% | 2.67% | 2.41% | 0.14% | 1.19% | 0.05% |
| COC(=O)Nc1nc2cc(Oc3ccc(NC(=O)Nc4cccc(Br)c4)cc3)ccc2[nH]1 | 0.27% | 0.17% | 1.67% | 3.04% | 4.55% | 3.62% | 2.45% | -0.51% | 0.21% | -0.42% |
| COC(=O)c1ccc2c(c1)C(=Cc1cc(Br)c(O)c(Br)c1)C(=O)N2 | 4.91% | -1.3% | -0.51% | 0.67% | 7.49% | 4.41% | 3.92% | 8.81% | 50.9% | 10.7% |
| CC(C)c1ccc(Nc2nccc(-c3cnn4ncccc34)n2)cc1 | 1.01% | -0.78% | -0.93% | 2.33% | 7.97% | 4.16% | 3.83% | -0.71% | 2.45% | -0.13% |
| CCS(=O)(=O)c1ccc(OC)c(Nc2ncc(-c3cccc(OC)c3)o2)c1 | 1.4% | 0.21% | -1.97% | 1.03% | 18.3% | 2.69% | -0.05% | 1.53% | 2.93% | 0.07% |
| COc1cc(/C=N/Nc2ncnc3c2cnn3C(C)C)ccc1O | 1.32% | -0.76% | -1.33% | 2.28% | 5.02% | -0.14% | 1.57% | 0.52% | 2.04% | 0.9% |
| CN(c1ccc(NC(=O)Nc2ccc(OC(F)(F)F)cc2)cc1)c1ccnc(Nc2cccc(S(N)(=O)=O)c2)n1 | -1.52% | 0.55% | 0.28% | 1.77% | 9.58% | 3.6% | 2.53% | 0.23% | -0.84% | 0.55% |
| COc1cccc(-n2ncc3c(N/N=C/c4ccc(S(C)(=O)=O)cc4)ncnc32)c1 | 3.41% | -0.17% | 0.02% | 2.42% | 2.63% | 1.57% | 2.21% | -0.52% | 1.73% | -3.69% |
| O=C1Nc2ccc(-c3cccnc3)cc2C1=Cc1cc(Br)c(O)c(Br)c1 | 5.11% | 0.91% | 1.32% | 3.37% | 9.21% | 4.01% | -0.09% | 6.4% | 37.6% | 8.09% |
| Nc1ccc(C#Cc2cncnc2Nc2ccc(OCc3cccc(F)c3)c(Cl)c2)cc1 | 0.46% | 1.09% | 1.56% | 4.22% | 2.49% | 3.68% | 4.32% | 0.21% | 1.21% | 0.43% |
| NS(=O)(=O)c1ccc(Nc2cc(-c3cccc(O)c3)n[nH]2)cc1 | 6.24% | 0.14% | -1.99% | 3.73% | 12.8% | 6.63% | 6.34% | -0.06% | 1.3% | 0.62% |
| COC(=O)c1cncc(/C=C/c2c(C)cc(O)cc2C)c1 | -0.07% | -0.51% | 1.51% | 1.77% | 4.16% | 4.23% | 6.97% | 1.57% | 1.55% | -0.56% |
| Nc1nccc(-c2c(-c3ccc(F)cc3)nn3cc(C(F)(F)F)ccc23)n1 | -0.77% | 0.89% | 0.42% | 3.63% | 3.94% | 0.86% | 0.54% | 0.21% | -0.89% | -0.09% |
| CN(C)C(=O)O[C@@H]1CN[C@@H](C#Cc2cc3ncnc(Nc4ccc(OCc5cccc(F)c5)c(Cl)c4)c3s2)C1 | 1.06% | -0.1% | -0.12% | 0.51% | -3.21% | 1.07% | -1.09% | 1.41% | 0.48% | 0.15% |
| Cc1ccc2c(-c3ccnc(Nc4cccc(C(F)(F)F)c4)n3)c(-c3ccccc3)nn2n1 | 4.11% | -0.16% | -0.17% | 2.62% | 7.08% | 4.1% | 4.82% | 1.05% | 1.72% | -0.26% |
| COc1ccc2ncnc(Nc3ccc(OCc4ccccc4)cc3)c2c1 | 0.4% | -0.03% | 2.46% | 4.44% | 4.51% | 1.92% | 2.81% | 0.17% | 0.4% | -0.18% |
| OCc1ccc(-c2nc(-c3ccccn3)c(-c3ccc4c(c3)OCO4)[nH]2)cc1 | 2.05% | 0.83% | -1.14% | 2.77% | -6% | 5.91% | 2.21% | 0.78% | 0.98% | 0.72% |

| SMILES | inhibition [1] | inhibition [2] | inhibition [3] | inhibition [4] | inhibition [5] | inhibition [6] | inhibition [7] | inhibition [8] | inhibition [9] | inhibition [10] |
| --- | --- | --- | --- | --- | --- | --- | --- | --- | --- | --- |
| Cc1ccc(O)cc1Nc1ccnc2ccc(S(C)(=O)=O)cc12 | 1.93% | -0.05% | 4.61% | 6.2% | 10% | 5.57% | 7.16% | 0.95% | 1.4% | 0.23% |
| CCn1c(-c2nonc2N)nc2ccc(F)cc21 | -0.64% | 1.69% | 0.49% | 6.81% | 7.3% | 7.81% | 12.6% | 0.08% | 1.85% | -0.12% |
| CN(C)c1cc2c(Nc3ccc4c(cnn4Cc4ccccc4)c3)ncnc2cn1 | 0.46% | 0.31% | -1.1% | 2.72% | 4.62% | 3.31% | 1.97% | -0.22% | 1.78% | -0.29% |
| COc1cccc(-n2ncc3c(N/N=C/c4ccc(C)cc4)ncnc32)c1 | 6.23% | -0.93% | 0.57% | 2.43% | 10% | 5.73% | 5.98% | 1.21% | 3.51% | -0.44% |
| O=C(Nc1ccc(Oc2ccc3[nH]c(NC(=O)c4ccco4)nc3c2)cc1)Nc1cc(C(F)(F)F)ccc1F | 0.83% | 0.28% | 0.06% | 0.41% | 8.29% | 0.46% | -0.56% | 0.14% | 1.19% | -3.36% |
| Nc1nccc(-c2c(-c3ccc(F)cc3)ncn2CCCN2CCOCC2)n1 | 1.26% | -0.18% | 0.84% | 5.3% | 5.42% | 3.78% | 4.82% | 1.45% | 0.82% | 0.76% |
| CS(=O)(=O)Nc1cccc(-c2ccc3c(NC(=O)C4CC4)n[nH]c3c2)c1 | 2.88% | 0.72% | -0.4% | 3.02% | 6.04% | 2.36% | -0.09% | 0.69% | 0.43% | 0.5% |
| Cc1cc(Cl)cc2c1NC(=O)C2=NNc1ccc(S(N)(=O)=O)cc1 | -0.15% | 0.48% | 1.94% | 3.63% | 6.02% | 2.58% | 5.19% | 0.03% | 1.28% | -0.12% |
| Cc1cc(-c2ccccn2)cc(C)c1/C=C/c1cncc(-c2nn[nH]n2)c1 | 4.96% | -0.97% | -1.06% | 3.51% | 7% | 1.5% | 5.59% | 1.73% | 2.55% | 0.01% |
| COc1cc2ncn(-c3cc(OCc4ccccc4S(C)(=O)=O)c(C#N)s3)c2cc1OC | 70.7% | 0.91% | 0.31% | 45.2% | 76.5% | 4.94% | 10.9% | 0.71% | 0.97% | 0.9% |
| N#Cc1c(NC(=O)c2ccccc2F)sc2c1CCCC2 | 3.45% | 1.88% | 1.22% | 1.23% | 2.36% | -2.2% | -2.57% | 0.9% | 2.11% | 0.14% |
| Cc1ccc(Nc2ccnc(Nc3cccc(C(N)=O)c3)n2)cc1O | 3.99% | 0.66% | 0.18% | 1.96% | 10.4% | 4.75% | 6.26% | 0.14% | 1.49% | -4.07% |
| CCS(=O)(=O)c1ccc(OC)c(Nc2nccc(N(C)c3ccc4c(C)n[nH]c4c3)n2)c1 | 3.54% | -0.44% | 0.34% | 6.38% | 6.76% | 6.39% | 4.62% | 1.18% | 1.44% | 0.05% |
| CCOc1nccc2c1nc(-c1nonc1N)n2CC | 1.46% | 1.66% | 5.36% | 3.39% | 5.97% | 4.34% | 9.55% | 0.76% | 2.04% | 0.25% |
| COc1cc2ncnc(Nc3ccc(C)c(O)c3)c2cc1OC | 0.64% | -0.16% | 0.97% | 6.64% | 23.5% | 5.48% | 7.74% | 1.41% | 1.44% | 1.6% |
| Cc1ccc(C(=O)NC2CC2)cc1-c1ccc2[nH]ncc2c1 | 5.77% | 1.24% | 1.27% | -0.37% | 1.36% | -5.73% | -5.52% | 1.72% | 4.32% | 0.52% |
| Cc1ccc2c(c1)/C(=N/Nc1ccc(S(N)(=O)=O)cc1)C(=O)N2 | 4.44% | 0.38% | 0.32% | 1.32% | 11% | 1.11% | 0.07% | 0.77% | 0.99% | 0.28% |
